The entries come from a sample that favours hits as a whole.
Shiga toxin inh: inhibitors of Shiga toxin in Vero cells; Vero cells, Shiga toxin protein synthesis inhibition reporter; inhibition, % at 38.7 µM; 290,000 compounds, 9.2% hits; AID 2315; in the data active = inhibition mostly above about 28%, no sharp cut-off; inactive = mostly below about 43%; also: 0% is about no effect
FBPA Giardia inh: inhibitors of Giardia lamblia fructose-1,6-bisphosphate aldolase; Potency, µM (top dose mostly 59.6 µM), inactives show at the top dose activity, negative = inhibition, most hits filed as inhibitors; 290,000 compounds, 0.71% hits; purified Giardia FBPA; A8B2U2; also: potency is read from the fitted curve at half-maximal effect; % is scaled to controls: 0 for no effect and ±100 for the full control effect; nearly all actives have a fitted effect of over 55% in size
Target sequence (A8B2U2 whole entry, looked up): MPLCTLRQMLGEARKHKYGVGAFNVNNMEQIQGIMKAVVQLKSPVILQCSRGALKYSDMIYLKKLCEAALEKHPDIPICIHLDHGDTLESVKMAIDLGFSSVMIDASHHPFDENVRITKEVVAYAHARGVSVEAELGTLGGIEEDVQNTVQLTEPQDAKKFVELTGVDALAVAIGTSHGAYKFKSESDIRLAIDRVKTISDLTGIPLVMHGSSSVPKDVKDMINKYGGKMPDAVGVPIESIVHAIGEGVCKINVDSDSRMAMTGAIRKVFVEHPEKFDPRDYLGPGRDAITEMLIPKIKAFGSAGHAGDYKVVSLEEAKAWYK
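40 nM FBPA preincubated 10 min at RT with compound (up to 57.5 uM final), then substrate plus GAPDH/TPI/NAD/arsenate coupling and diaphorase/resazurin added. Fluorescence read after 20 min at RT, 525/598 nm.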
CHX counter: affects cycloheximide protein synthesis inhibition readout, counter-screen; cell reporter, cycloheximide protein synthesis inhibition counterscreen; max response, %; 300,000 compounds, 12% hits; in the data active = max response mostly above about 13%, no sharp cut-off; inactive = mostly below about 14%; also: read at 38.3 µM for the half of the compounds with a filed dose; 0% is about no effect
Tb PYK inh: T. brucei pyruvate kinase inhibition | Potency, µM (doses to about 76.8 µM), for the others: at the top dose activity, negative = inhibition, actives largely listed as inhibitors | TbPYK enzyme, Kinase-Glo Plus ATP luminescence, 45 min | 410,000 compounds, 0.12% hits | Q57TT1 | AID 624173; also: potency is read from the fitted curve at half-maximal effect; % is scaled to controls: 0 for no effect and ±100 for the full control effect; nearly all actives have a fitted effect of over 50% in size
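Luminescence from Kinase-Glo Plus, added after a 45-minute room-temperature reaction, served as the end-point read-out. The enzyme and substrate were preincubated with compound before ADP (130 uM final) initiated turnover. Concentration-effect curves came from normalized qHTS data.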
LmPK inh: inhibitors of Leishmania mexicana pyruvate kinase | Q27686 | purified LmPK, Kinase-Glo ATP luminescence, 1 h | Potency, µM (series often up to 57.5 µM), inactives show top-dose activity change, negative = inhibition, most hits filed as inhibitors | 290,000 compounds, 0.37% hits | AID 1721; also: potency is read from the fitted curve at half-maximal effect; % is scaled to controls: 0 for no effect and ±100 for the full control effect
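In 50 mM imidazole pH 7.2 with 7 mM MgCl2, LmPK (0.1 nM) turned over PEP (0.5 mM) and ADP (0.1 mM) for 1 h at room temperature. Luciferase read-out of ATP.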
Sm TGR inh: inhibitors of Schistosoma mansoni thioredoxin glutathione reductase; Potency, µM (titrated, usually from 114 µM), for inactives: at the highest dose activity change, negative = inhibition, hits mostly inhibitors; 360,000 compounds, 3% hits; purified TGR, DTNB reduction, TNB absorbance 405 nm; Q962Y6; also: potency is read from the fitted curve at half-maximal effect; % is scaled to controls: 0 for no effect and ±100 for the full control effect; nearly all actives have a fitted effect of over 60% in size
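TGR 20 nM + NADPH 100 uM (dispensed conc.), cpd preinc 15 min RT; start with NADPH (500 uM addition) then DTNB (15 mM addition). Kinetic TNB absorbance, 405 nm filter. Four-parameter Hill fit across titration.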
The depositor's hits bear a star; ? = inconclusive; . = no result shown; + = active, no number; [ ] = remark or other dose. Unless noted, calls follow the shape of the dose curve; as a rule, active = well fitted curve in the direction sought with a large enough effect; inconclusive = small, poorly fitted or top-dose-only effect, or another doubt; inactive = no such curve, though single readings can be large; an effect the other way counts as inactive or inconclusive.

SMILES	Shiga toxin inh	FBPA Giardia inh	CHX counter	Tb PYK inh	LmPK inh	Sm TGR inh
Cc1ccc(C(C)(C)C)cc1S(=O)(=O)Nc1cccc(C(=O)N2CCN(c3ccccn3)CC2)c1	.	.	.	7.2%	.	3.8%
O=C(NCCN1CCOCC1)c1cc(-c2cccc(Cl)c2)on1	37.5	-4.1%	1.1	-11.7%	-2.6%	-11.6%
O=C(CCC1CCCN(C(=O)c2ccc3c(c2)OCO3)C1)NCc1ccc(F)c(F)c1 (configuration not stated)	41.4*	3.7%	14.7*	6.4%	-5.7%	0.0%
Cc1noc(C)c1-c1cc(Nc2ccccc2)ncn1	.	0.4%	.	.	.	.
N/C(=N\OC(=O)Cc1ccccc1)c1cccnc1	36.6	8.3%	20.6*	0.2%	-5.1%	-4.2%
O=C(NC(=S)Nc1ccc2c(c1)OCCO2)c1ccccc1	73.2*	-17.1%	55.4*	2.8%	-17.9%	8.91µM*
COc1ccc(/C=C2/C(=O)N(CC3CCCO3)C(=S)N2C)c(OC)c1 (configuration not stated)	1.2	-3.3%	-2.8	-2.9%	2.5%	-9.8%
COc1cc2c(cc1OC)C(COc1ccc([N+](=O)[O-])cc1)N(C(C)=O)CC2 (configuration not stated)	16.3	-3.2%	-3.5	0.0%	2.4%	-10.1%
CCn1cc(S(=O)(=O)c2cccc(C)c2)c(=O)c2cc(F)c(N3CCCCC3C)cc21 (configuration not stated)	.	.	.	2.8%	.	0.6%
S=C(c1cccs1)N1CCN(c2ccccc2)CC1	.	.	.	-1.8%	.	.
COC(=O)CCCNC(=O)c1ccc(S(=O)(=O)NCc2ccco2)cc1	.	.	.	1.3%	.	2.5%
COc1ccc(NC(C)=[N+](C)CCNS(=O)(=O)c2ccc(Cl)cc2)cc1	-9.0	.	4.8	?	9.4%	35.5µM*
Cc1ccc(CN(C(=O)COc2ccc(Cl)c(C)c2)C2CCS(=O)(=O)C2)o1 (configuration not stated)	.	.	.	3.3%	.	-32.2%
Cn1c(SCc2nc3ccccc3c(=O)[nH]2)nc2ccccc21	52.6	0.0%	17.2*	3.7%	1.4%	7.3%
O=C(c1ccncc1)N1CCC2(CC1)CN(c1ccccc1)C2	.	-18.8%	.	1.5%	.	.
COc1ccc(C2C(C(C)=O)=C(O)C(=O)N2c2ccccn2)cc1 (configuration not stated)	1.4	-10.9%	-2.7	0.0%	0.1%	-7.3%
O=S(=O)(Nc1cccc(-c2cn3ccsc3n2)c1)c1ccc(F)cc1	105.9*	1.9%	25.4*	-20.1%	6.0%	5.0%
C/C(CC(=O)Nc1ccc(Cl)cc1Cl)=N\NC(=O)c1cnccn1	58.9*	-28.2%	32.5*	3.0%	3.5%	-24.0%
Cc1ccc2nc(-c3sc4nc(C)cc(C)c4c3N)[nH]c2c1	42.6*	-8.5%	25.5*	-2.3%	2.1%	4.8%
O=c1c(-c2ccc(Cl)cc2)nc2cnc(N3CCNCC3)nc2n1Cc1ccc(F)cc1	.	0.2%	.	-6.7%	.	.
Cc1nn(CCc2n[nH]c(=S)n2C)c(C)c1Br	-21.6	-22.5%	-3.6	?	-19.5%	-1.6%
CCOC(=O)Cc1csc(NC(=O)c2ccc(C)o2)n1	51.8*	-0.4%	22.0*	-6.9%	-8.3%	0.0%
COc1cc(/C=N/Nc2nc(=O)[nH]nc2C)cc(OC)c1O	94.5*	-15.5%	26.6*	-5.8%	1.8%	.
Fc1cc(F)nc(NCc2ccccc2)n1	-3.7	1.6%	-3.7	-7.0%	-0.9%	7.4%
CC(=O)c1cccc(OCc2cc(C(=O)N(C)CCc3ccccn3)no2)c1	36.9	2.8%	15.2*	0.4%	-4.1%	1.2%
CN(C)S(=O)(=O)c1cc(NC(=O)CN2CCCc3ccccc32)ccc1Cl	13.8	-15.7%	12.1	1.1%	0.4%	?
O=C(N/N=C/c1ccc(O)cc1)c1csc2c1CCCC2	57.1*	-9.5%	46.9*	-3.5%	3.4%	-7.1%
O=C(COC(=O)/C=C/c1cccc(Br)c1)NCc1cccs1	.	.	.	-0.1%	.	.
CC(C)(C)C(=O)N1CCN(c2ccc(Cl)cc2[N+](=O)[O-])CC1	32.7*	2.4%	25.0*	-4.2%	-2.9%	3.4%
